Six compounds from PubChem BioAssay (NCATS) can be followed below.

Values joined by “and” are separate entries in the source; they are usually repeats but may differ in a detail not shown here. Equal values may be shown once. Inconclusive results are not listed. Active and inactive are the calls of the source. Calls come from the whole dose curve; as a rule, active = well fitted curve in the direction sought with a large enough effect; inconclusive = small, poorly fitted or top-dose-only effect, or another doubt; inactive = no such curve, though single readings can be large; an effect the other way counts as inactive or inconclusive.

In experiment [1] the target is Cellular tumor antigen p53 (Homo sapiens) (UniProt P04637). In words: Primary qHTS for small molecule compounds that upregulate eGFP-tagged delta133p53alpha (in N-terminal) cells. (AID 2060322).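 For activation: series mostly up to about 56 µM; 0% = DMSO vehicle and 100% = reference activator.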 Note: nearly all actives have a fitted effect of over 75% in size. Note: potency is the fitted concentration of half-maximal effect. The conditions noted are these: NCI-H358 eGFP-delta133p53alpha fluorescence, 24 h; activation: hits give high values. Put shortly:
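NCI-H358 cells pre-induced 24 h with 10 ng/ml doxycycline to express N-terminal eGFP-delta133p53alpha, then dosed 24 h at 37C without doxycycline; fixed, Hoechst-stained, GFP intensity by laser scanning cytometry, normalized to DMSO (0%) and 57.5 uM 5-azacytidine (100%).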

For experiment [2], the target named is Aldehyde dehydrogenase, mitochondrial (Homo sapiens) (UniProt P05091). Briefly: qHTS for Inhibitors of the Aldehyde Dehydrogenase Family (ALDH2) Primary screen (AID 2061308).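 Note: plate controls were vehicle for no effect and reference inhibitor for full effect; nearly all actives have a fitted effect of over 55% in size.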 On the technique in general: In qHTS, concentration-response curves come from the screen itself.
Experiment [3] addresses Retinaldehyde dehydrogenase 3 (Homo sapiens) (UniProt P47895). Briefly: qHTS for Inhibitors of the Aldehyde Dehydrogenase Family (ALDH1A3) Primary screen (AID 2061315).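 Note: plate controls were DMSO vehicle for no effect and reference inhibitor for full effect.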

Sequence of Cellular tumor antigen p53 (Homo sapiens) (P04637 whole entry, looked up): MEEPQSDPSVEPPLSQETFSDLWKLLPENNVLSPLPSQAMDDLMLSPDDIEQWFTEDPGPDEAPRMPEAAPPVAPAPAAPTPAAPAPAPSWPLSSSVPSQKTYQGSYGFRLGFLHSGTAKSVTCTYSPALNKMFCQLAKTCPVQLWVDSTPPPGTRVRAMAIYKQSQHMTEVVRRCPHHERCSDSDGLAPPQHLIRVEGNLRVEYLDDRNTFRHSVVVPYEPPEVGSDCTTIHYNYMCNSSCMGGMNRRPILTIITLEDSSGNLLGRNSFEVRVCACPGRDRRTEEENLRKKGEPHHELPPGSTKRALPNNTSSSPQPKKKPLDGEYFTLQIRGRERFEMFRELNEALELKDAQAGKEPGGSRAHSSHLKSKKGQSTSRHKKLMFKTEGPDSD

In the case of `C=CC1C(O[C@@H]2O[C@H](CO)[C@@H](O)[C@H](O)[C@H]2O)OC=C(C(=O)OC)C1Cc1nccc2c1[nH]c1ccccc12` (stereo partly drawn), the activation in experiment [1] is 19.6% (inactive). The Potency entry in experiment [2] and in experiment [3] was “inactive” throughout.
`C/C=C(/C)C(=O)O[C@H]1[C@H](OC(=O)/C(C)=C\C)[C@@]23C(CC1(C)C)[C@]1(CCC4[C@@]5(C)CC[C@H](O[C@@H]6O[C@H](C(=O)O)[C@@H](O)[C@H](O[C@@H]7O[C@H](CO)[C@H](O)[C@H](O)[C@H]7O[C@@H]7O[C@@H](C)[C@H](O)[C@@H](O)[C@H]7O[C@@H]7OC[C@@H](O)[C@H](O)[C@H]7O)[C@H]6O[C@@H]6O[C@H](CO)[C@H](O)[C@H](O)[C@H]6O)C(C)(C)C5CC[C@@]4(C)[C@]1(C)C[C@H]2O)O[C@H]3O` (stereo partly drawn): in experiment [1], the activation is -8.93% (inactive). Moreover, the activity change, negative = inhibition in experiment [2] is -1.6% [at 11.2 µM] (inactive); in experiment [3] it was -5.71% [at 11.2 µM] (inactive).
As for `C=CC(C)(C)C1(CC2NC(=O)C3CCCN3C2=O)C(=O)Nc2cc3c(cc21)C=CC(C)(C)O3` (stereo not drawn), the activation in experiment [1] was 6.87% (inactive). In addition, the Potency result in experiment [2] and in experiment [3] was “inactive” throughout.
As to `COc1ccc(C(=O)Nc2ncc(-c3ccc(C(=O)O)cc3)s2)cc1`, in experiment [1], the Potency was 10.7 µM (active). The Potency entry in experiment [2] and in experiment [3] was “inactive” throughout.
In the case of `CC/C=C(\C(=O)N[C@@H]1C(=O)N2C(C(=O)OCOC(=O)C(C)(C)C)=C(COC(N)=O)CS[C@H]12)c1csc(N)n1`, the activation in experiment [1] is 2.82% (inactive) and -18.4% (inactive). The Potency entry in experiment [2] and in experiment [3] was “inactive” each time.
For `C[C@@H]1O[C@@H](O[C@H]2[C@H](OC(=O)[C@]34CCC(C)(C)C[C@H]3C3=CCC5[C@@]6(C)CC[C@H](O[C@@H]7O[C@H](CO[C@@H]8OC[C@H](O)[C@H](O)[C@H]8O)[C@@H](O)[C@H](O)[C@H]7O)C(C)(C)C6CC[C@@]5(C)[C@]3(C)C[C@H]4O)OC[C@@H](O)[C@@H]2O)[C@H](O)[C@H](O)[C@H]1O[C@@H]1OC[C@H](O)[C@H](O[C@@H]2OC[C@@H](O)[C@H](O)[C@H]2O)[C@H]1O` (stereo partly drawn), the activation in experiment [1] was 3.82% (inactive). Also, the activity change, negative = inhibition in experiment [2] was 2.19% [at 11.2 µM] (inactive); in experiment [3], 8.01% [at 11.2 µM] (inactive).
